An excerpt weighted towards active compounds, which were near 2.4% of everything screened.
D2 PAM-1: Beta-Arrestin HTS for Positive Allosteric Modulators of the Human D2 Dopamine Receptor: Potentiators; potentiation, % (concentration not given with the values); 360,000 tested, 0.23% active; DiscoveRx D2 beta-arrestin cells, luminescence, 90 min; 100% = 57 uM dopamine signal; D(2) dopamine receptor (Homo sapiens), P14416; in the data active = potentiation above about 50%; inconclusive = mostly about 30% to 49%
Target sequence (P14416 whole entry, looked up): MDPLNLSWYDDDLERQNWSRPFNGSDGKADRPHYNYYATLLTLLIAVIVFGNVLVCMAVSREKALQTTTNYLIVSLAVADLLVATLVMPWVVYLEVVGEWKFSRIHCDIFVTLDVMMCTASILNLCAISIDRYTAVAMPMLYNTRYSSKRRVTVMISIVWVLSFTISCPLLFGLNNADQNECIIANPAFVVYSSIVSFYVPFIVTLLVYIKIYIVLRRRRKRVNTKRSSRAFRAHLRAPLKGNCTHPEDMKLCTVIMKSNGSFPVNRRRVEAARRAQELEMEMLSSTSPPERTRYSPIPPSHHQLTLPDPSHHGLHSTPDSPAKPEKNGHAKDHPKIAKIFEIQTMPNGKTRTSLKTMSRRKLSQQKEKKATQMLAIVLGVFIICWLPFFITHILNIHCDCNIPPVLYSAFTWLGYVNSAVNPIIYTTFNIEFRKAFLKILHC
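PathHunter beta-arrestin assay in DiscoveRx D2 cells. Compounds were added with an EC20 of dopamine (50 nM final) for 90 min at 37 deg C. Luminescence was read 1 h after detection reagent, with 57 uM dopamine as the EC100 control.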
D2 ag-1: HTS Assay for Allosteric Agonists of the Human D2 Dopamine Receptor: Primary Screen for Agonists | activation, % at 2 µM | HEK293 T-REx D2 cells, calcium flux agonist mode | 340,000 tested, 0.53% active | D(2) dopamine receptor (Homo sapiens), P14416;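 active = activation over 3 SD above normal in the single-dose calcium agonist read, cut at about 30% in these data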; also: 0% is about no effect
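In this primary screen, compounds producing a positive calcium signal within 180 s of addition to tetracycline-induced, force-coupled HEK293 Trex D2 cells are flagged; cells are dye-loaded with a no-wash calcium kit beforehand.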
D2 PAM-2: HTS Assay for Positive Allosteric Modulators of the Human D2 Dopamine Receptor: Primary Screen for Potentiators; HEK293 T-REx D2, calcium flux, EC20 dopamine potentiation; D(2) dopamine receptor (Homo sapiens), P14416; 340,000 tested, 0.34% active; potentiation, % at 10 µM;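 active = potentiation over 3 SD above the plate norm, cut at about 30% in these data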; also: 0% is about no effect
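Calcium flux readout, no-wash dye, 1 read/s. Inducible HEK293 Trex D2 line, overnight 30 C. Compound alone 180 s (agonist flags), then EC20 dopamine, another 180 s to score potentiation.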
D2 ag-2: Beta-Arrestin HTS for Positive Allosteric Modulators of the Human D2 Dopamine Receptor: Agonists | D(2) dopamine receptor (Homo sapiens), P14416 | DiscoveRx PathHunter D2 beta-arrestin, luminescence, 90 min; 100% = 57 uM dopamine signal | activation, % (test concentration not listed) | 360,000 tested, 0.084% active; in the data active = activation above about 40%; inconclusive = between about 15% and that limit
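DiscoveRx PathHunter D2 beta-arrestin cells (2,100/well) attached overnight, then compound-stimulated 90 min at 37 C in HBSS/10 mM HEPES/0.1% Tween-20 buffer; beta-galactosidase complementation read by luminescence after 1 h at ambient temperature. Dopamine 57 uM final (EC100) as control.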
D2 antag: HTS Assay for Allosteric Antagonists of the Human D2 Dopamine Receptor: Primary Screen for Antagonists; HEK293 TREx D2 cells, calcium flux, dopamine EC80; 340,000 tested, 2% active; D(2) dopamine receptor (Homo sapiens), P14416; inhibition, % at 10 µM; in the data active = inhibition above about 30%; inactive = below that, where a call was filed; also: 0% is about no effect
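Overnight-induced (tetracycline, 30 C) HEK293 T-REx cells carrying force-coupled D2 receive a no-wash calcium dye, then compound, then EC80 dopamine at 180 s; signals are read kinetically throughout.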
The depositor's hits bear a star; ? = inconclusive; / = not tested or not shown.

SMILES | D2 PAM-1 | D2 ag-1 | D2 PAM-2 | D2 ag-2 | D2 antag
O=C1/C(=C\c2cc([N+](=O)[O-])ccc2O)SC(=S)N1Cc1ccc(Cl)cc1 | -13 | 90* | 4 | -7 | -14
O=C(c1ccc(F)cc1)C1CCN(CCn2c(=O)[nH]c3ccccc3c2=O)CC1 | -37 | 1 | -21 | -5 | 58*
Oc1ccc(-c2ccccc2)cc1CN1CCCCCC1 | -24 | -1 | -21 | -2 | 69*
c1ccc(-c2cn3c(n2)SCC3)cc1 | -18 | -1 | 30* | -3 | 4
Cc1ccccc1CC(=O)Nc1ccc2c(c1)c(=O)n(C)n2-c1cccs1 | -11 | / | / | -3 | /
CCc1ccc(NC(=O)CSc2nc(-c3ccccc3)no2)cc1 | / | 0 | 1 | / | /
O=C(c1cc(COc2c(F)cccc2F)on1)N1CCC(c2ccccc2F)C1 (stereo not drawn) | -3 | 1 | -11 | -5 | -6
CN1c2ccccc2C(C)(C)C12C=Nc1c(ccc3ccccc13)O2 (stereo not drawn) | 87* | 0 | 1 | ? | 34*
CCn1cc(C(=O)NCc2ccc(Cl)cc2)c(=O)c2cc(S(=O)(=O)N(C)C)ccc21 | 0 | -1 | 0 | -5 | 32*
N/C(Cc1ccc([N+](=O)[O-])cc1)=N\OC(=O)c1ccccc1F | 153* | 1 | 10 | ? | -9
COc1ccc(OC)c(CNC(=O)C2CCCCN2S(=O)(=O)c2ccc(F)cc2)c1 (stereo not drawn) | / | 0 | -3 | / | /
O=C(N/N=C/c1cccc2ccccc12)c1cccnc1 | -18 | 0 | 0 | -3 | 37*
COc1ccc(NC(C)=O)cc1S(=O)(=O)NCCc1ccccn1 | 0 | 0 | 0 | 0 | 14
COc1cccc(OC)c1C(=O)Nc1ccc(-c2nc3ncccc3o2)cc1 | / | 0 | / | / | /
Nn1c(SCC(=O)N2CCCC2)nnc1-c1cccs1 | -10 | / | / | -2 | /
CCCN1C(=O)/C(=C/c2ccc(N3CCOCC3)cc2)NC1=S | -13 | 24 | / | -5 | 1
COc1ccc(CNC(=O)c2sc3nc4n(c(=O)c3c2C)CCCCC4)cc1 | / | 4 | 5 | / | /
CCc1cc(C(=O)NCC(c2cccs2)N2CCOCC2)sc1C (stereo not drawn) | -38 | 0 | -5 | -2 | 31*
COc1ccc(N2C(=O)CSC23CCCCC3)cc1 | -2 | 0 | 11 | -1 | 33*
CCOc1ccc(CNc2ccc(N3CCN(Cc4ccccc4)CC3)cc2)cc1 | -23 | 0 | -8 | 3 | 59*
CCOC(=O)/C(=C\c1ccc(N2CCC(c3ccccc3)=N2)cc1)C(C)=O | -19 | / | / | 0 | /
N#Cc1ccccc1OCCCN1CCC(Cc2ccccc2)CC1 | -7 | 0 | -27 | 0 | 85*
S=C(NCC1CCCO1)Nc1ccc(Nc2ccccc2)cc1 (stereo not drawn) | -9 | 1 | -4 | -1 | 40*
O=C(Cn1cccc1C(=O)c1ccccc1)NCCCN1CCOCC1 | -21 | 1 | -6 | -1 | 4
CCCCN(CC)CCNC(=O)c1cc2c(=O)n(CC)c3ccccc3c2s1 | -19 | -3 | 8 | -2 | 36*
SMILES | D2 PAM-1 | D2 ag-1 | D2 PAM-2 | D2 ag-2 | D2 antag
CN(C)c1ccc(/C=C/c2ccc3ccccc3n2)cc1 | -1 | 24 | 6 | -1 | -24
CCOC(=O)Cc1c(C)nc2c(-c3ccccc3)c(-c3ccccc3)[nH]n2c1=O | -13 | -1 | 7 | -6 | 10
CCOC(=O)c1cc(S(=O)(=O)NC2CCC(C)CC2)cn1C (stereo not drawn) | 1 | 0 | 99* | 3 | -10
COc1ccc(S(=O)(=O)N(C)C)cc1NC(=O)COC(=O)Cn1cnc2ccccc2c1=O | -2 | 1 | -13 | 0 | 38*
O=C1Nc2ccccc2/C1=C/c1ccccc1Cl | -11 | -1 | -1 | -2 | 4
Cc1nn(C)c2c1c(C(F)(F)F)cc(=O)n2C(C)C(=O)NCCc1ccc(Cl)cc1 (stereo not drawn) | / | 0 | 0 | / | /
CN(C)C(=O)CN1C(=O)NC2(CCc3ccccc32)C1=O (stereo not drawn) | 1 | 0 | 7 | 1 | 26
Cc1ccc(-n2ncc(C(=O)Nc3ccc4c(c3)OCO4)c2C2CCN(C(=O)OC(C)(C)C)CC2)c(C)c1 | / | -1 | 5 | / | /
O=C(/C=C/c1ccc(N2CCC(c3ccccc3)=N2)cc1)c1ccccc1 | -14 | 37* | -4 | -5 | 33*
CCC(C)c1ccccc1OCCCNC1CCCC1 (stereo not drawn) | -8 | 2 | -26 | -7 | 78*
CCN(CC(=O)NCc1ccc(F)cc1)C(=O)/C=C/c1ccc(OC)c(S(=O)(=O)NC(C)C)c1 | -7 | -1 | -8 | -2 | 33*
Cn1c(C=O)c(C#Cc2ccccc2)c2ccccc21 | -25 | 0 | 12 | -2 | -2
COc1ccc(Cl)cc1NC(=S)NCCc1ccc(F)cc1 | -53 | 0 | -20 | -1 | 40*
Cc1ccccc1/C(N)=N/OC(=O)c1cccs1 | 139* | / | / | ? | /
Nc1nc(Nc2cccc(F)c2)nc(N2CCOCC2)c1[N+](=O)[O-] | -10 | 0 | -12 | 4 | -7
CCc1ccc(NC(=O)c2cc(S(=O)(=O)N3CCCC3)ccc2F)cc1 | -9 | 0 | -14 | 1 | /
Cc1ccc(C)c(N2CCN(c3nc4ccccc4n4nnnc34)CC2)c1 | / | 0 | 2 | / | /
COc1cc(OC)c(N(C)C(=O)Cn2ncc3c(=O)oc4ccccc4c32)cc1Cl | / | 0 | -8 | / | /
CCc1ccccc1NC(=O)NC1CC2CCC(C1)N2Cc1cccs1 (stereo not drawn) | -26 | -1 | -18 | -3 | 55*
Cc1ccc(SCc2cc(-c3ccc(Cl)cc3)no2)cc1 | -7 | / | 32* | 0 | /
COc1ccccc1C(=O)Nc1ccccc1C(=O)N1C(C)CCCC1C (stereo not drawn) | -6 | -1 | -2 | -3 | 48*
Cc1ccc(/C(N)=N/OC(=O)N2c3ccccc3Sc3ccccc32)cc1 | 101* | / | / | ? | /
CCCCCn1c(=O)[nH]c2cc(C(=O)N3CCN(Cc4ccc5c(c4)OCO5)CC3)ccc2c1=O | -9 | 38* | -17 | 5 | 14
COc1cc2c(cc1OC)CN(Cc1cccs1)CC2 | -20 | 1 | -26 | -5 | -3
O=C(Nc1cc(=O)c2ccccc2o1)N1CCCCC1 | -13 | 2 | 9 | -1 | 17

Screening results as filed in PubChem BioAssay.
